Source: PubChem BioAssay AID602197 (NMMLSC, 2012)
The other results are listed elsewhere or left out. Values without a mark were called inactive. Cut-off read from the data, not from the text of the source: active = response above about 24%; inactive = the rest.

Assay: yeast V-ATPase proton pumping modulators, confirmation, S. cerevisiae, pH-sensitive GFP, second cherry-pick (AID 602197);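 note: plate controls were vehicle wells for no effect and positive control wells for full effect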
Conditions: S. cerevisiae pHLuorin cytosolic pH, V-ATPase proton transport; at 10 µM; active compounds read high

Compound	response [%]
Cc1ccccc1N1C(=O)NC(=O)/C(=C\c2cc(C)n(C)c2C)C1=O	1.24
CC(=O)Nc1ccc(C(=O)C(Cc2ccccc2)N(C)C)cc1 (configuration not stated)	2.66
